Source: PubChem BioAssay AID1347076 (National Center for Advancing Translational Sciences (NCATS), 2019)
In all, about 400,000 compounds went through this assay and about 13,000 (3.2%) were called active. About 18% were inconclusive and are not listed. The sample as a whole holds a higher share of actives than the screen did. Unmarked numbers belong to inactive results. Calls follow the shape of the dose curve; as a rule, active = well fitted cell-killing curve with a large enough effect; inconclusive = small, poorly fitted or top-dose-only effect, or effect the other way; inactive = flat fitted curve, though single readings scatter.

Test: qHTS assay for MDR1-selective chemotherapeutics: Primary screen using the drug-selected MDR subline cells KB-V1; also: nearly all actives have a fitted effect of over 60% in size
Settings: KB-V1 MDR cells viability, CellTiter-Glo, 72 h; series mostly up to 46.1 µM; activity change, negative = cytotoxicity: at the top concentration
How it was run: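 Luminescent ATP read-out (CellTiter-Glo, 10 min) measures survival of drug-selected KB-V1 MDR cells after 72 h, 37 degrees C compound exposure. Medium: phenol-red-free DMEM, 10% FBS. Values from fitted concentration-response curves.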
% is scaled to controls: 0 for no effect and ±100 for the full control effect; potency is read from the fitted curve at half-maximal effect.

Point of comparison: COc1ccc(C(CNC(=O)c2ccc(OCc3cscn3)cc2)N2CCCC2)cc1 (centres undefined), “activity change, negative = cytotoxicity” value -28.3%. Against it:
- CCN(CC)C(=O)C1CCCN(Cc2cccc(Cl)c2)C1 (centres undefined) — higher, -18.5%
- Cc1ccc(NC(=O)C2CCCN2C(=O)OCc2ccccc2)cc1C (centres undefined) — higher, -4.42%
- CCOC(=O)C1CCN(C(=O)Nc2ccc(C)c(Cl)c2)CC1 — higher, -17.6%
- Cc1ccc(NC(=O)COC(=O)CN2CCSC2=O)cc1F — higher, 23.3%
- CCc1ccccc1NC(=O)c1ccc2nc(CCc3ccccc3)oc2c1 — higher, 11%
- CN(C)c1ccc(/C=C2\C=Cc3ccccc32)cc1Br — higher, 0.234%
- Cc1ccccc1N1CCN(CC(=O)NCc2ccc(Cl)cc2)CC1 — higher, -0.77%
- O=C(CN1CCN(S(=O)(=O)c2ccc(Cl)s2)CC1)N1CCCCC1 — higher, 0%
- COC(=O)c1ccc(NCc2cc(O)ccc2O)cc1 — higher, 2.93%
- CC(C)OC(=O)c1ccc(NCc2cc(O)ccc2O)cc1Cl — higher, -6.71%
- O=S(=O)(c1ccc2c(c1)OCCO2)N1CCc2ccccc21 — higher, 0%
- O=C(CCNC(=O)c1ccccc1)Nc1nc2ccccc2s1 — higher, -7.25%
- O=S(=O)(c1ccccc1)N1CCc2ccccc21 — higher, -0.951%
- O=C(Nc1nnc(S(=O)(=O)N2CCCc3ccccc32)s1)c1cccc(F)c1 — higher, -5.74%
- O=C(CNC(=O)c1ccccc1)Oc1ccc([N+](=O)[O-])cc1 — higher, 18.4%
- CNC(=O)c1ccsc1NC(=O)c1ccc(S(=O)(=O)N2CCc3ccccc32)cc1 — higher, 7.33%
- CN(Cc1ccccc1)C(=O)[C@@H]1CCCN1C(=O)[C@@H]1CCCN1C(=O)c1c(F)cccc1F — higher, 12.5%
- O=C(COC(=O)c1cccc(Cl)c1Cl)NC1CCCCCC1 — higher, 12.9%
- CNC[C@H]1OCc2cnnn2CCCC(=O)N([C@H](C)CO)C[C@@H]1C — higher, -19.9%
- C[N+](C)(C)CCNC(=O)c1c[nH]c2ccccc12 — higher, 19%
- Cc1ccc(Cc2c(-c3ccc(Cl)cc3)nc3c4ccccc4ccn23)cc1 — higher, 0%
- COc1ccc(CN2C(=O)C(CC(=O)NCCN3CCOCC3)CC(C(=O)N(C(C)C)C(C)C)=C2C)cc1 (centres undefined) — higher, -19.7%
- COC(=O)c1ccccc1S(=O)(=O)Nc1ccc(OC)cc1 — higher, 0%
- OC[C@@H]1CN(Cc2ccc(-c3ccccc3)cc2)C[C@H](n2cnc3c(NC4CCCC4)ncnc32)O1 — higher, -23.1%
- Cc1ccc(Cn2c(=O)n(Cc3nc(-c4ccccc4)no3)c(=O)c3cc4c(cc32)OCO4)cc1 — higher, 1.08%
- CCOC(=O)[C@]12CCC=C1N(Cc1ccccc1)C(=O)[C@H](CC(=O)N1CCCC1)C2 — higher, -9.13%
- COc1cc(C(O)c2nc(-c3cnn(C)c3)cs2)ccc1F (centres undefined) — higher, -7.75%
- COc1ccc(C(=O)c2oc3ccc(Br)cc3c2NC(C)=O)cc1 — higher, -12.6%
- COc1ccc(C(=O)/C=C/c2ccc(OC3CSC3)cc2)cc1 — higher, -14.1%
- COc1ccc(CCNC(=O)Nc2ccc3c(c2)c(=O)n(C)n3C)cc1OC — higher, 2.68%
- COC(=O)C[C@@H]1C=C[C@@H](NC(=O)c2cccnc2)[C@@H](CO)O1 — higher, -2.5%
- COc1cccc(C(=O)Nc2ccc3nc4n(c(=O)c3c2)CCCCC4)c1 — higher, -4.99%
- COc1ccc(C(=O)Nc2ccc(N3CCC(C)CC3)cc2)cc1Br — higher, 7.59%
- O=C1c2ccccc2C(=O)N1c1ccc(S(=O)(=O)N2CCOCC2)c2ccccc12 — higher, 17.2%
- CCOc1ccccc1N(CC)C(=O)Nc1cn(C)c(=O)c2ccccc12 — higher, 2.28%
- N#Cc1c(-c2ccccc2)nc(SCc2cccc(C(F)(F)F)c2)[nH]c1=O — higher, 2.26%
- O=c1c2ccccc2nc2n1C(CSc1ccc(F)cc1)CN2 (centres undefined) — higher, -3.49%
- COc1cccc(CNS(=O)(=O)c2ccc3c(c2)CC(C)N3C(C)=O)c1 (centres undefined) — higher, -12.7%
- COc1cc(NC(=O)C2=C(C)OCCS2)c(Cl)cc1C(=O)NCCCN1CCCC(C)C1 (centres undefined) — higher, -18.3%
- Cc1cc(C)cc(-n2c(SCC(=O)NCC3CCCO3)nc3c([nH]c4ccccc43)c2=O)c1 (centres undefined) — higher, 3.92%
- Cc1ccc(C(=O)NNC(=O)C(C)Oc2ccc3ccccc3c2)o1 (centres undefined) — higher, -25.8%
- CCCc1ccc(OCC(=O)NNC(=S)NC(=O)c2ccco2)cc1 — higher, -7.59%
- COC(=O)Cc1ccc(OC2(C)CCN(Cc3ccc4c(c3)OCCO4)C2)cc1 (centres undefined) — higher, 0.961%
- CC(C)CCNC(=O)C(C)N(C(=O)Cn1nnc(-c2ccc(F)cc2)n1)C1CCCC1 (centres undefined) — higher, 0.71%
- CN(C(=O)Cn1nnc(-c2ccc(F)cc2)n1)C1CCS(=O)(=O)C1 (centres undefined) — higher, 12.2%
- CCCCCCC1(C)NC(c2ccc3c(c2)OCO3)=CC(c2ccccc2O)N1 (centres undefined) — higher, 21.4%
- Cc1ccc(S(=O)(=O)N2C[C@H]3n4c(=O)ccc(=O)n4C[C@H](OC(=O)NC4CCCC4)[C@@]3(O)C2)cc1 — higher, 6.2%
- COc1cccc(NC(=O)C2(C)CCN2Cc2ccccc2Cl)c1 (centres undefined) — higher, -11.7%
- O=Nc1c(O)cc(O)c2ccccc12 — higher, -0.874%

For CCOC(=O)N1CCC(N(CCOC)C(=O)Nc2ccc(C)c(C)c2)CC1, the Potency was 4.11 µM (active).
With O=C(CN1CCN(S(=O)(=O)c2ccc(Cl)s2)CC1)NCc1ccc(Cl)cc1 the Potency was 3.66 µM (active).
In the case of Cc1cc(C)c2nc3nc(C)cc(C)c3c(N)c2c1, the Potency is reported as 18.4 µM (active).
For O=C(OC12CC3CC(CC(C3)C1)C2)c1ccc(NCc2cc(O)ccc2O)cc1, the Potency was 14.6 µM (active).
In the case of O=C(Nc1nc2ccc([N+](=O)[O-])cc2s1)c1ccc(S(=O)(=O)N2CCCc3ccccc32)cc1, the Potency is reported as 1.03 µM (active).
With O=C(NC(Nc1nc2ccc([N+](=O)[O-])cc2s1)(C(F)(F)F)C(F)(F)F)c1ccccc1 the Potency was 0.517 µM (active).
In the case of CSc1nc2ccc(S(=O)(=O)N3CCc4ccccc43)cc2s1, the Potency is reported as 3.66 µM (active).
With COc1ccc(/C=C/C(=O)c2cc(Br)ccc(=O)c2O)cc1 the Potency was 14.6 µM (active).
For COc1cccc(C(=O)Nc2ccc(N3CCCC3)cc2)c1, the Potency was 5.8 µM (active).
In the case of O=c1c2ccccc2nc2n1C(CSCc1cccc(C(F)(F)F)c1)CS2 (centres undefined), the Potency is reported as 2.59 µM (active).
With COc1ccc(N(C)S(=O)(=O)c2ccc3c(c2)CC(C)N3C(=O)C2CC2)c(OC)c1 (centres undefined) the Potency was 8.2 µM (active).
With COc1cccc(CNS(=O)(=O)c2ccc3c(c2)CC(C)N3C(=O)C2CCC2)c1 (centres undefined) the Potency was “inactive”.
In the case of CC(Oc1ccc2ccccc2c1)C(=O)NNC(=S)NC(=O)c1ccco1 (centres undefined), the Potency is reported as 3.66 µM (active).
With CC(C)CCNC(=O)CN(C(=O)Cn1nnc(-c2ccc(F)cc2)n1)C1CCCC1 the Potency was 10.3 µM (active).
